Reference: PubChem BioAssay AID1159580 (chemical genetic matrix, 2015)
Where “and” joins values, the source holds several entries; their conditions need not be identical. Identical values can stand only once. Screen size: about 5,500 compounds; about 2,000 (36%) were called active. Roughly 18% stayed inconclusive and do not appear here. Cut-off read from the data, not from the text of the source: active = normalized growth mostly below about 0.91 (no sharp cut-off); inconclusive = no clear call, values can overlap the other calls; inactive = mostly above about 0.92. This is one part of the list.

Test: chemical genetic growth profiling, strain panel (AID 1159580);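 note: tested at 20 µM; growth read once vehicle control cultures reached saturation at 30 °C; 1 = growth at the plate median or of vehicle wells; lower values mean less growth of the strain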
Conditions: S. cerevisiae deletion strains, growth OD

Measured: normalized growth

CC(C)(C)NCC(O)c1cc(O)cc(O)c1 (stereo not drawn)
inactive: locus YAL013W, strain DEP1, stronger effect = lower value 1 | locus YAL021C, strain ccr4, stronger effect = lower value 0.975 | locus YAL026C, strain drs2, stronger effect = lower value 0.979 | locus YAL030W, strain snc1, stronger effect = lower value 0.98 | locus YAL040C, strain CLN3, stronger effect = lower value 0.976 | locus YBL061C, strain skt5, stronger effect = lower value 0.963 | locus YBR009C, strain hhf1, stronger effect = lower value 1.01 | locus YBR021W, strain FUR4, stronger effect = lower value 1 | locus YBR023C, strain chs3, stronger effect = lower value 0.972 | locus YBR171W, strain sec66, stronger effect = lower value 0.986 | locus YBR229C, strain ROT2, stronger effect = lower value 0.996 | locus YBR231C, strain swc5, stronger effect = lower value 0.997 | locus YBR279W, strain paf1, stronger effect = lower value 0.98 | locus YCL011C, strain gbp2, stronger effect = lower value 0.985 | locus YCL016C, strain dcc1, stronger effect = lower value 0.967 | locus YCL029C, strain bik1, stronger effect = lower value 0.987 | locus YCL061C, strain MRC1 (second series), stronger effect = lower value 0.988 | locus YCL069W, strain vba3, stronger effect = lower value 0.988 | locus YCR088W, strain abp1, stronger effect = lower value 0.984 | locus YDL005C, strain med2, stronger effect = lower value 0.959 | locus YDL035C, strain GPR1, stronger effect = lower value 0.994 | locus YDL040C, strain nat1, stronger effect = lower value 0.973 | locus YDL074C, strain BRE1, stronger effect = lower value 1.02 | locus YDL101C, strain DUN1, stronger effect = lower value 0.987 | locus YDL134C, strain PPH21, stronger effect = lower value 1 | locus YDL192W, strain arf1, stronger effect = lower value 0.971 | locus YDR001C, strain nth1, stronger effect = lower value 0.982 | locus YDR069C, strain doa4, stronger effect = lower value 0.993 | locus YDR101C, strain arx1, stronger effect = lower value 0.977 | locus YDR137W, strain rgp1, stronger effect = lower value 0.962 | locus YDR159W, strain sac3, stronger effect = lower value 0.983 | locus YDR162C, strain NBP2, stronger effect = lower value 0.995 | locus YDR195W, strain ref2 0.998 | locus YDR297W, strain sur2, stronger effect = lower value 0.99 | locus YDR318W, strain mcm21, stronger effect = lower value 0.979 | locus YDR334W, strain swr1, stronger effect = lower value 0.964 | locus YDR335W, strain msn5, stronger effect = lower value 0.984 | locus YDR363W, strain ESC2, stronger effect = lower value 0.957 | locus YDR388W, stronger effect = lower value 0.988 | locus YDR392W, strain spt3, stronger effect = lower value 0.883 | locus YDR502C, strain sam2, stronger effect = lower value 0.978 | locus YEL003W, strain gim4, stronger effect = lower value 0.992 | locus YEL037C, strain rad23, stronger effect = lower value 0.972 | locus YEL061C, strain CIN8 (second series), stronger effect = lower value 0.977 | locus YEL061C, strain CIN8, stronger effect = lower value 0.994 | locus YER002W, strain NOP16, stronger effect = lower value 1.01 | locus YER015W, strain faa2, stronger effect = lower value 0.987 | locus YER016W, strain bim1, stronger effect = lower value 0.946 | locus YER110C, stronger effect = lower value 0.97 | locus YER111C, strain swi4, stronger effect = lower value 0.967 | locus YER155C, strain BEM2 (second series), stronger effect = lower value 0.975 | locus YER155C, strain BEM2, stronger effect = lower value 0.991 | locus YER167W, strain BCK2, stronger effect = lower value 0.993 | locus YFR010W, strain ubp6, stronger effect = lower value 0.999 | locus YGL078C, strain dbp3, stronger effect = lower value 0.981 | locus YGL086W, strain mad1, stronger effect = lower value 0.987 | locus YGL167C, strain pmr1, stronger effect = lower value 0.986 | locus YGL173C, strain kem1, stronger effect = lower value 0.971 | locus YGL227W, strain vid30, stronger effect = lower value 0.98 | locus YGL240W, strain doc1, stronger effect = lower value 1.02 | locus YGL248W, strain PDE1, stronger effect = lower value 0.999 | locus YGL253W, strain hxk2, stronger effect = lower value 0.962 | locus YGR078C, strain PAC10, stronger effect = lower value 0.993 | locus YGR135W, strain pre9, stronger effect = lower value 0.982 | locus YGR229C, strain SMI1, stronger effect = lower value 0.972 | locus YGR252W, strain gcn5, stronger effect = lower value 1.15 | locus YHR013C, strain ard1, stronger effect = lower value 0.955 | locus YHR027C, strain rpn1, stronger effect = lower value 0.993 | locus YHR030C, strain SLT2, stronger effect = lower value 0.981 and 0.948 | locus YHR079C, strain IRE1 (second series), stronger effect = lower value 0.981 | locus YHR079C, strain IRE1, stronger effect = lower value 0.974 | locus YHR094C, strain hxt1, stronger effect = lower value 0.975 | locus YHR129C, strain ARP1, stronger effect = lower value 1 | locus YHR142W, strain chs7, stronger effect = lower value 0.973 | locus YHR200W, strain rpn10, stronger effect = lower value 0.987 | locus YIL066C, strain RNR3, stronger effect = lower value 0.994 | locus YIL073C, strain SPO22, stronger effect = lower value 0.938 | locus YIL125W, strain kgd1, stronger effect = lower value 0.958 | locus YIR030C, strain dcg1, stronger effect = lower value 0.992 | locus YJL092W, strain hpr5, stronger effect = lower value 0.99 | locus YJL095W, strain BCK1 (second series), stronger effect = lower value 1 | locus YJL095W, strain BCK1, stronger effect = lower value 1.01 and 0.964 | locus YJL115W, strain asf1, stronger effect = lower value 1 | locus YJL129C, strain trk1, stronger effect = lower value 0.934 | locus YJL134W, strain LCB3, stronger effect = lower value 0.987 | locus YJL154C, strain vps35, stronger effect = lower value 0.974 | locus YJL164C, strain tpk1, stronger effect = lower value 1 | locus YJL166W, strain qcr8, stronger effect = lower value 1.02 | locus YJL168C, strain set2, stronger effect = lower value 0.984 | locus YJL187C, strain SWE1 (second series), stronger effect = lower value 0.976 | locus YJR043C, strain POL32, stronger effect = lower value 1 | locus YJR066W, strain TOR1, stronger effect = lower value 0.916 | locus YJR075W, strain HOC1, stronger effect = lower value 0.98
